Assay results as given in PubChem BioAssay AID1159580 (chemical genetic matrix, 2015).
Screen size: about 5,500 compounds; about 2,000 (36%) were called active. Roughly 18% stayed inconclusive and do not appear here. Cut-off read from the data, not from the text of the source: active = normalized growth mostly below about 0.91 (no sharp cut-off); inconclusive = no clear call, values can overlap the other calls; inactive = mostly above about 0.92. Some of the results follow.

Assay: chemical genetic growth profiling, strain panel (AID 1159580);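 note: tested at 20 µM; growth read once vehicle control cultures reached saturation at 30 °C; 1 = growth at the plate median or of vehicle wells; lower values mean less growth of the strain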
Conditions: S. cerevisiae deletion strains, growth OD

Measured: normalized growth

Oc1ccc2c(c1)OCC1c3cc4c(cc3OC21)OCO4 (stereo not drawn)
inactive: locus YBR021W, strain FUR4, hits give low values 0.862 | locus YBR229C, strain ROT2, hits give low values 0.957 | locus YCL029C, strain bik1, hits give low values 0.946 | locus YDL035C, strain GPR1, hits give low values 0.981 | locus YDL074C, strain BRE1, hits give low values 1.03 | locus YDL101C, strain DUN1, hits give low values 0.987 | locus YDL134C, strain PPH21, hits give low values 1.02 | locus YDL185W, strain tfp1, hits give low values 0.964 | locus YDL192W, strain arf1, hits give low values 0.944 | locus YDR101C, strain arx1, hits give low values 0.942 | locus YDR150W, strain NUM1, hits give low values 1 | locus YDR162C, strain NBP2, hits give low values 0.993 | locus YDR318W, strain mcm21, hits give low values 0.962 | locus YDR388W, hits give low values 0.966 | locus YDR502C, strain sam2, hits give low values 0.961 | locus YEL061C, strain CIN8, hits give low values 0.99 | locus YER110C, hits give low values 0.954 | locus YER155C, strain BEM2, hits give low values 1 | locus YER167W, strain BCK2, hits give low values 1 | locus YGL078C, strain dbp3, hits give low values 0.992 | locus YGL086W, strain mad1, hits give low values 0.957 | locus YGL248W, strain PDE1, hits give low values 1 | locus YGR135W, strain pre9, hits give low values 0.993 | locus YGR252W, strain gcn5, hits give low values 0.902 | locus YHR079C, strain IRE1 (second series), hits give low values 0.995 | locus YHR094C, strain hxt1, hits give low values 0.982 | locus YHR129C, strain ARP1, hits give low values 1.02 | locus YHR200W, strain rpn10, hits give low values 0.972 | locus YIL066C, strain RNR3, hits give low values 0.999 | locus YIL073C, strain SPO22, hits give low values 1.03 | locus YIL125W, strain kgd1, hits give low values 0.968 | locus YIR030C, strain dcg1, hits give low values 0.971 | locus YJL095W, strain BCK1, hits give low values 0.929 | locus YJL134W, strain LCB3, hits give low values 0.992 | locus YJL168C, strain set2, hits give low values 0.996 | locus YJL187C, strain SWE1 (second series), hits give low values 0.966 | locus YJR075W, strain HOC1, hits give low values 0.999 | locus YKL009W, strain mrt4, hits give low values 0.987 | locus YKL068W, hits give low values 1 | locus YKL085W, strain MDH1 (second series), hits give low values 1.02 | locus YKL085W, strain MDH1, hits give low values 1.02 | locus YKL190W, strain CNB1, hits give low values 1.01 | locus YLR039C, strain RIC1, hits give low values 0.982 | locus YLR058C, strain SHM2, hits give low values 0.962 | locus YLR102C, strain apc9, hits give low values 0.984 | locus YLR268W, strain sec22, hits give low values 0.906 | locus YLR371W, strain rom2, hits give low values 0.973 | locus YML016C, strain PPZ1, hits give low values 0.983 | locus YML032C, strain rad52, hits give low values 0.956 | locus YML124C, strain tub3, hits give low values 0.995 | locus YMR078C, strain ctf18, hits give low values 1 | locus YMR223W, strain ubp8, hits give low values 0.983 | locus YMR307W, strain GAS1, hits give low values 1.04 | locus YNL067W, strain RPL9B, hits give low values 1.01 | locus YNL128W, strain TEP1, hits give low values 1.01 | locus YNL233W, strain BNI4, hits give low values 1.05 | locus YNL250W, strain rad50, hits give low values 1 | locus YNL271C, strain bni1, hits give low values 0.974 | locus YNL298W, strain CLA4, hits give low values 0.939 | locus YNL307C, strain MCK1, hits give low values 0.95 | locus YNR052C, strain pop2, hits give low values 0.994 | locus YOL012C, strain htz1 1.23 | locus YOL147C, strain pex11, hits give low values 0.967 | locus YOR061W, strain CKA2, hits give low values 0.988 | locus YOR069W, strain VPS5, hits give low values 1.01 | locus YOR136W, strain idh2, hits give low values 0.982 | locus YOR144C, strain elg1, hits give low values 0.986 | locus YOR316C, strain cot1, hits give low values 0.985 | locus YPL055C, strain LGE1, hits give low values 0.963 | locus YPL241C, strain CIN2, hits give low values 1.01 | locus YPR119W, strain clb2, hits give low values 1.02 | locus YPR141C, strain kar3, hits give low values 1.01 | locus YPR167C, strain met16, hits give low values 1.01 | strain wtn01, hits give low values 0.943
active: locus YKR001C, strain vps1, hits give low values 0.863 | locus YLR418C, strain cdc73, hits give low values 0.781 | locus YOR184W, strain ser1, hits give low values 0.826 | locus YPR163C, strain tif3, hits give low values 0.906
